Measured values from the supplement of paper PMC9334596.
Several values for one entry are separate records, joined by “and”; a condition that tells them apart may be missing. Equal values may be shown once. Over roughly 5,300 compounds, “PER2::LUC luminescence relative to vehicle control” has its median near 0.96; the highest 2% begin near 1.3. The entries come from a sample that favours the highest values as a whole.

Tested on: mPer2Luc MEF
Assay: PER2::LUC luminescence relative to vehicle control (fold of vehicle); higher = higher PER2::LUC reporter signal
Settings: 10 µM
How it was run: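 Each value gives PER2::LUC luminescence as fold of vehicle control, measured with the ONE-Glo luciferase assay system in mouse embryonic fibroblasts carrying the mPer2Luc reporter. Cells grown in DMEM with 10% FBS at 37 °C and 5% CO2 were seeded at ~3000 per well in 384-well plates. Library compounds were added at 10 μM 48 h later, and readings were taken 24 h and 30 h after treatment.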

Row | SMILES | PER2::LUC luminescence (time after treatment 24 h) | PER2::LUC luminescence (time after treatment 30 h)
1 | O=C(Nc1ccccc1)c1ccccc1O | 1.27 | 1.08
2 | CC[N+]1(C)C2CCC1CC(OC(=O)C1CCC(C(=O)OC3CC4CCC(C3)[N+]4(C)CC)(c3ccccc3)c3ccccc31)C2 (stereo not drawn) | 0.898 | 0.961
3 | Nc1ccc(S(=O)(=O)NCCc2ccccc2)cc1 | 1.03 | 1
4 | NCCOCCOCCNC(=O)Cc1ccc(Nc2nc(NCc3ccc(F)cc3)nc(NCC3CCCCC3)n2)cc1 | 1.09 | 1.03
5 | CCOc1cc2c(c(F)c1OCC)C(=N)N(CC(=O)c1cc(N3CCOCC3)c(OC)c(C(C)(C)C)c1)C2 | 0.14 | 0.117
6 | COc1cc(CC(=O)O)ccc1O | 0.99 | 0.874
7 | O[C@@](Cc1ncc(CC2(C(F)(F)F)CC2)[nH]1)(c1ccc(-n2cccn2)cc1)C(F)(F)F | 0.966 | 0.921
8 | CCC1=C[C@H]2CN(C1)Cc1c([nH]c3ccccc13)[C@@](C(=O)OC)(c1cc3c(cc1OC)N(C)[C@H]1[C@@](O)(C(=O)OC)[C@H](OC(C)=O)[C@]4(CC)C=CCN5CC[C@]31[C@@H]54)C2 | 0.279 | 0.324
9 | CN1C(=O)C(Cc2c[nH]c3ccccc23)NC1=S (stereo not drawn) | 1.15 | 1.36
10 | C[n+]1ccc(C=Cc2ccc3ccccc3c2)cc1 | 0.908 | 1.07
11 | N#Cc1cc(-c2ccnc(Nc3ccc(N4CCOCC4)cc3)n2)ccc1OC1CCOCC1 | 0.507 | 0.584
12 | O=C(Nc1ccc(S(=O)(=O)Nc2ccccc2Cl)c(Cl)c1)c1ccccn1 | 0.992 | 1.06
13 | FC(F)(F)c1cccc(-c2noc(-c3cc(-c4ccccc4)c(C(F)(F)F)s3)n2)c1 | 1.17 | 1.14
14 | O=c1cc(-c2ccc(O)cc2)oc2ccc(O)cc12 | 1.72 | 1.87
15 | C#CCN(C)Cc1ccccc1 | 0.93 and 0.871 | 0.955 and 0.95
16 | CCCCOC(=O)c1ccc(O)cc1 | 1.63 and 1.43 | 1.61 and 1.57
17 | O=C(O[C@H]1[C@H](Oc2ccccc2COC(=O)C2(O)C=CCCC2=O)O[C@H](CO)[C@@H](O)[C@@H]1O)c1ccccc1 (stereo partly drawn) | 0.824 | 0.676
18 | O=c1cnn([C@@H]2O[C@H](CO)[C@@H](O)[C@H]2O)c(=O)[nH]1 | 1.41 | 1.5
19 | N=C(N)c1ccc(N)cc1 | 0.971 | 1.01
20 | O=C(Nc1ccc(C(O)(C(F)(F)F)C(F)(F)F)cc1)c1ccc(C(F)(F)F)cc1 | 0.687 | 0.47
21 | Clc1ccc(COC(Cn2ccnc2)c2ccc(Cl)cc2Cl)cc1 (stereo not drawn) | 1.26 and 1.03 | 1.35 and 1.25
22 | O=c1c(N=Nc2ccc(CS(=O)(=O)O)cc2)c(-c2ccc(C[N+](=O)[O-])cc2)[nH]n1-c1ccccc1 | 1.09 | 1.08

Row | SMILES | PER2::LUC luminescence (time after treatment 24 h) | PER2::LUC luminescence (time after treatment 30 h)
23 | CNC(=O)[C@H]1O[C@@H](n2cnc3c(N)ncnc32)[C@H](O)[C@@H]1O | 1.11 | 1.03
24 | COc1cc(C(=O)O)cc(OC)c1O | 1.06 | 1.08
25 | c1ccc(-c2ccc(C(c3ccccc3)n3ccnc3)cc2)cc1 (stereo not drawn) | 1.45 | 1.32
26 | O=S(=O)(O)c1cc(N=C=S)ccc1/C=C/c1ccc(N=C=S)cc1S(=O)(=O)O | 0.832 | 0.684
27 | Cc1ccccc1CNc1ncnc2c1ncn2[C@@H]1O[C@H](CO)[C@@H](O)[C@H]1O | 1.35 | 1.28
28 | c1nc(CC2CCNCC2)c[nH]1 | 0.32 | 0.4
29 | CC(C)=CCc1c(O)ccc(C(=O)/C=C/c2ccc(O)cc2)c1O | 0.904 | 0.903
30 | Oc1cc(O)cc(/C=C/c2ccc(O)c(O)c2)c1 | 1.15 | 1.09
31 | COc1cc(C)c(/C=C/C(C)=C/C=C/C(C)=C/C(=O)O)c(C)c1C | 1.82 | 2.04
32 | CCc1c(C(=O)NNC(=O)C(O)c2cc(F)cc(F)c2)ccc(O)c1C (stereo not drawn) | 0.99 | 0.823
33 | O=c1cc(-c2ccccc2)oc2cc(O)cc(O)c12 | 1.55 and 1.53 | 2.06 and 1.73
34 | NC1(C(=O)O)CCc2cc(C(=O)O)ccc21 (stereo not drawn) | 0.992 | 0.984
35 | OCC1OC(O)CC(O)C1O (stereo not drawn) | 1.15 | 0.973
36 | Cc1nc(C#Cc2cccnc2)cs1 | 1.15 | 1.26
37 | COc1cc2ncnc(Nc3cccc(I)c3)c2cc1OC | 0.808 | 0.774
38 | O=C(O)Cc1cccc(OCCCN(Cc2cccc(C(F)(F)F)c2Cl)CC(c2ccccc2)c2ccccc2)c1 | 1.4 | 1.47
39 | CC(=O)c1ccc2c(c1)C1C=CCC1C(c1cc3c(cc1Br)OCO3)N2 (stereo not drawn) | 1.02 | 0.942
40 | COc1ccc(S(=O)(=O)Nc2ccccc2CN(C)C/C=C/c2ccc(Cl)cc2)cc1 | 1.02 and 0.909 | 0.939 and 0.913
41 | COc1ccc(CCC(=O)Nc2nc3ccc(Cl)cc3s2)cc1OC | 0.875 and 0.954 | 1.04 and 0.951
42 | FC(F)(F)c1ccc(CNc2ccc(Cc3c[nH]c4ncc(Cl)cc34)cn2)cc1 | 0.83 | 0.83
43 | Cc1cnc(-c2cnc(NCCNc3ccc(C#N)cn3)nc2-c2ccc(Cl)cc2Cl)[nH]1 | 1.56 | 1.06
44 | NC(=O)c1cccc2ncc(-c3ccc(Cl)cc3)nc12 | 1.12 | 1.16
